The source of these data is ChEMBL document CHEMBL1961873, “Compounds: GSK PKIS; Assays: Nanosyn kinase panel” (2012).

The target in assay [1] is Rho-associated protein kinase 1 (Homo sapiens) (UniProt Q13464). As to conditions: at 1 µM.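 Further: reported values are mean percent inhibition of ROCK1.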
For assay [2], the target named is Rho-associated protein kinase 2 (Homo sapiens) (UniProt O75116). As to conditions: at 0.1 µM.
The target is the same in assay [3]. As to conditions: at 1 µM.
Assay [4] concerns the target Ribosomal protein S6 kinase alpha-1 (Homo sapiens) (UniProt Q15418). As to conditions: at 0.1 µM.
Assay [5] shares this target. Conditions: at 1 µM.
In assay [6] the target is Ribosomal protein S6 kinase alpha-3 (Homo sapiens) (UniProt P51812). As to conditions: at 0.1 µM.
Ribosomal protein S6 kinase alpha-3 (Homo sapiens), sequence (P51812 whole entry): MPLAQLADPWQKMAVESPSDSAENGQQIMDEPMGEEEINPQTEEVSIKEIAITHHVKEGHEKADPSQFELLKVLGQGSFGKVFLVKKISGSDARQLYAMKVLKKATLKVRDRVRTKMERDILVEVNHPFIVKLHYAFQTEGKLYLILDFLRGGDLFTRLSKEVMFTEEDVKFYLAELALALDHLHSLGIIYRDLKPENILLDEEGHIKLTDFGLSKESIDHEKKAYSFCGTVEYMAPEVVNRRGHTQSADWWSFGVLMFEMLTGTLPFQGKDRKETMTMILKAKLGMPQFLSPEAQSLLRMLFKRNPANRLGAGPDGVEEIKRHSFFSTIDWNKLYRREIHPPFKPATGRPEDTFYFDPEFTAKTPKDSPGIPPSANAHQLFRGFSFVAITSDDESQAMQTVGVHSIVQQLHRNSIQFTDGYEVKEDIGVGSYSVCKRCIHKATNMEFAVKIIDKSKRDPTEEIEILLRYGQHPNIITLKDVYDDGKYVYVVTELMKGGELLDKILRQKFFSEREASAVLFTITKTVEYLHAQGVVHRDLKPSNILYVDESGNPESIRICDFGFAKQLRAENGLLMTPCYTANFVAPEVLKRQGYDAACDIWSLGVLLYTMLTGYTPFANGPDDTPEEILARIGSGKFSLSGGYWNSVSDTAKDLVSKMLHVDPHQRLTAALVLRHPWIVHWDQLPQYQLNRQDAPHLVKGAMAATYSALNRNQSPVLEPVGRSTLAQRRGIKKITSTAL
Assay [7] shares this target. As to conditions: at 1 µM.
In assay [8] the target is Ribosomal protein S6 kinase alpha-2 (Homo sapiens) (UniProt Q15349). Conditions: at 0.1 µM.
Ribosomal protein S6 kinase alpha-2 (Homo sapiens), sequence (Q15349 whole entry): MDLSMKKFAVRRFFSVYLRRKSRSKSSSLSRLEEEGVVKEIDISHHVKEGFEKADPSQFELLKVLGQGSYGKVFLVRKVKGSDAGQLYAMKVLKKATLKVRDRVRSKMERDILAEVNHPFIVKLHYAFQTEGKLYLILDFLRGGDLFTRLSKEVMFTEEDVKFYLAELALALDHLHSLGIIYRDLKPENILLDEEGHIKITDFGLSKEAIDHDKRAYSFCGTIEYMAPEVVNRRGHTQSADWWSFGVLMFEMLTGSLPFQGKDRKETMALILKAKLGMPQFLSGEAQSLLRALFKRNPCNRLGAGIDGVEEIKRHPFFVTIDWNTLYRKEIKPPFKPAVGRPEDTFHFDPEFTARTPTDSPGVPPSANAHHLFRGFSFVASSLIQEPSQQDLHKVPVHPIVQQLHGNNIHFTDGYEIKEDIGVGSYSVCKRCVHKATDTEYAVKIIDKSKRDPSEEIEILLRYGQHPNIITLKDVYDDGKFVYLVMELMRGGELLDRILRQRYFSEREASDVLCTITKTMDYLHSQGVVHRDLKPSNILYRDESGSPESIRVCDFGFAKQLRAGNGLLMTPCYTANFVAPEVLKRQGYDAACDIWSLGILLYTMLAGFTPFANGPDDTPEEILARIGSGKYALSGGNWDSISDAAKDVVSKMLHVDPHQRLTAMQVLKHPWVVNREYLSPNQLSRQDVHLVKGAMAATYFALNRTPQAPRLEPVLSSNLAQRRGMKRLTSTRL
For assay [9] the target is unchanged. Conditions: at 1 µM.
Assay [10] has as its target Ribosomal protein S6 kinase alpha-6 (Homo sapiens) (UniProt Q9UK32). As to conditions: at 0.1 µM.
The target is the same in assay [11]. Conditions: at 1 µM.
Assay [12] concerns the target T1, Serine/threonine-protein kinase Sgk1 (Homo sapiens) (UniProt O00141).
T1 sequence (whole entry): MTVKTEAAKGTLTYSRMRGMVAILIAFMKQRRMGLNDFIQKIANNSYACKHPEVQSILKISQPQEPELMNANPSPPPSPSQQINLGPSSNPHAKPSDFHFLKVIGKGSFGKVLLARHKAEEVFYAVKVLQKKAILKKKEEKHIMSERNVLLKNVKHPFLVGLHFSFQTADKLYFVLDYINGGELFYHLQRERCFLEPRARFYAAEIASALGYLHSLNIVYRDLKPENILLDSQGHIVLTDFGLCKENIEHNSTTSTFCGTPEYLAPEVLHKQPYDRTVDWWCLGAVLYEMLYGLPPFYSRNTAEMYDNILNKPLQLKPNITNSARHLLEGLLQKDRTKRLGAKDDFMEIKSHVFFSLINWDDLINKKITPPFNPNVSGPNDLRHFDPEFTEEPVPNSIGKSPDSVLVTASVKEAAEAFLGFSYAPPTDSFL
Conditions: at 0.1 µM.

Assay [13] concerns the target T1, Serine/threonine-protein kinase Sgk1 (Homo sapiens). Conditions: at 1 µM.
For assay [14], the target named is T2, Serine/threonine-protein kinase Sgk2 (Homo sapiens) (UniProt Q9HBY8).
T2 sequence (whole entry): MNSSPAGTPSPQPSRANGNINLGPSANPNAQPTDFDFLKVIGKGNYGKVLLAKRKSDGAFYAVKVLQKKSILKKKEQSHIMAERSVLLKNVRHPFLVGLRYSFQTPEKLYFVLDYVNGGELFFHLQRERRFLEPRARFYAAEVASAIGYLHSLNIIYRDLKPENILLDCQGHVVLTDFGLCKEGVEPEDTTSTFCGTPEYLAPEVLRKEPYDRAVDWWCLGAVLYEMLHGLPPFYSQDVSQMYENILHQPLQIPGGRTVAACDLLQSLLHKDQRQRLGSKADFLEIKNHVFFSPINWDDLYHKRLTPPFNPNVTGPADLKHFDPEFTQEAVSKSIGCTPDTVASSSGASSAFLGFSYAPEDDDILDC
Conditions: at 0.1 µM.

Assay [15] deals with T2, Serine/threonine-protein kinase Sgk2 (Homo sapiens). Conditions: at 1 µM.
In assay [16] the target is T3, Serine/threonine-protein kinase Sgk3 (Homo sapiens) (UniProt Q96BR1).
T3 sequence (whole entry): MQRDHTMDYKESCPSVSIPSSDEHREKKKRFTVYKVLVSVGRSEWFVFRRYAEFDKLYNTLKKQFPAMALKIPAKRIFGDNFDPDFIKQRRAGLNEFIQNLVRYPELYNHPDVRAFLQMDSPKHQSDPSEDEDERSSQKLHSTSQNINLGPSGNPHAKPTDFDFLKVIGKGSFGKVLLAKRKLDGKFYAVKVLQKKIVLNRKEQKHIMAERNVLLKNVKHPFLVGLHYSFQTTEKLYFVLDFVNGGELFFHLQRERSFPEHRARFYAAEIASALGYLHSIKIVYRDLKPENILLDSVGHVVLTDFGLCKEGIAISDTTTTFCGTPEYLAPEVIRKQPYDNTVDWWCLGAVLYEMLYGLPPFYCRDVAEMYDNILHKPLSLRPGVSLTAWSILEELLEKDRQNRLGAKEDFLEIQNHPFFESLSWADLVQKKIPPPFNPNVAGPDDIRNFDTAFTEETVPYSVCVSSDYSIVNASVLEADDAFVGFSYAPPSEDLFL
As to conditions: at 0.1 µM.

In assay [17] the target is T3, Serine/threonine-protein kinase Sgk3 (Homo sapiens). Conditions: at 1 µM.
For assay [18], the target named is 5'-AMP-activated protein kinase catalytic subunit alpha-1 (Homo sapiens) (UniProt Q13131). As to conditions: at 0.1 µM.
Assay [19] has the same target. Conditions: at 1 µM.
The target of assay [20] is 5'-AMP-activated protein kinase catalytic subunit alpha-2 (Homo sapiens) (UniProt P54646). Conditions: at 0.1 µM.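 Further: mean inhibition measured on the AMPK complex of alpha2, beta1 and gamma1 subunits.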
5'-AMP-activated protein kinase catalytic subunit alpha-2 (Homo sapiens), sequence (P54646 whole entry, looked up): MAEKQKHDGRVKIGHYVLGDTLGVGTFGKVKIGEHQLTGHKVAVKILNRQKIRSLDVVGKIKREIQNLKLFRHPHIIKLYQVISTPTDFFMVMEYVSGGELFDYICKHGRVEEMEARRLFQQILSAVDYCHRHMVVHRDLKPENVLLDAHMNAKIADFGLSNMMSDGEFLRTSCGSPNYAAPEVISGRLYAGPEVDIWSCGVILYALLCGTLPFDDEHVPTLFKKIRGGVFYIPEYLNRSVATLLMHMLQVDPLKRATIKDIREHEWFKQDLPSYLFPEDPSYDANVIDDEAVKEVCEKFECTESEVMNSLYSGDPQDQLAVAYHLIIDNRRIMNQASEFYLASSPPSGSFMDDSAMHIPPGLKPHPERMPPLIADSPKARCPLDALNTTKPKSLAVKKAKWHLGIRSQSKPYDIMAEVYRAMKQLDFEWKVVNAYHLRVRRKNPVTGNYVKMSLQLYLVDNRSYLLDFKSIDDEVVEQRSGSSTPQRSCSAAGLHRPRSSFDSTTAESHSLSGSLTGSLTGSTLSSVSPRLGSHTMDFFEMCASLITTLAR

Ribosomal protein S6 kinase alpha-6 (Homo sapiens), sequence (Q9UK32 whole entry): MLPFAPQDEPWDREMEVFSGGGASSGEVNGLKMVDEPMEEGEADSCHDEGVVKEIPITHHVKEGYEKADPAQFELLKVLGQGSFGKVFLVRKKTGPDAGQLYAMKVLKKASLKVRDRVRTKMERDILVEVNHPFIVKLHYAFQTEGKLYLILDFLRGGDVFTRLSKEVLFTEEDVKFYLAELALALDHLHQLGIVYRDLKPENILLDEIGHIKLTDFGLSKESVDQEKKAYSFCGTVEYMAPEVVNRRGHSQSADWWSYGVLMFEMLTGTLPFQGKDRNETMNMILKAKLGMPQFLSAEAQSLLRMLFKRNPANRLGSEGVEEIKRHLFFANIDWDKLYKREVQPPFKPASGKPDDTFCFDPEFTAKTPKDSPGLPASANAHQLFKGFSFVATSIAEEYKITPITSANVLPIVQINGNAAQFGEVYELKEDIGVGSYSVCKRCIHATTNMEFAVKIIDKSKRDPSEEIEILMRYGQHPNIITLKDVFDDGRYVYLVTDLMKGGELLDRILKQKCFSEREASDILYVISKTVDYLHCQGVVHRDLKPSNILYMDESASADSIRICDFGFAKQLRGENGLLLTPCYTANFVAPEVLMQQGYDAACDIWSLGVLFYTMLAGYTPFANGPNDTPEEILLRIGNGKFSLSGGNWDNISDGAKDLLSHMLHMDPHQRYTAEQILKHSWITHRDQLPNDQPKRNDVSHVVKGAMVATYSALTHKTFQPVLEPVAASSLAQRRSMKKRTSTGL
Rho-associated protein kinase 1 (Homo sapiens), sequence (Q13464 2-1354 limits assumed): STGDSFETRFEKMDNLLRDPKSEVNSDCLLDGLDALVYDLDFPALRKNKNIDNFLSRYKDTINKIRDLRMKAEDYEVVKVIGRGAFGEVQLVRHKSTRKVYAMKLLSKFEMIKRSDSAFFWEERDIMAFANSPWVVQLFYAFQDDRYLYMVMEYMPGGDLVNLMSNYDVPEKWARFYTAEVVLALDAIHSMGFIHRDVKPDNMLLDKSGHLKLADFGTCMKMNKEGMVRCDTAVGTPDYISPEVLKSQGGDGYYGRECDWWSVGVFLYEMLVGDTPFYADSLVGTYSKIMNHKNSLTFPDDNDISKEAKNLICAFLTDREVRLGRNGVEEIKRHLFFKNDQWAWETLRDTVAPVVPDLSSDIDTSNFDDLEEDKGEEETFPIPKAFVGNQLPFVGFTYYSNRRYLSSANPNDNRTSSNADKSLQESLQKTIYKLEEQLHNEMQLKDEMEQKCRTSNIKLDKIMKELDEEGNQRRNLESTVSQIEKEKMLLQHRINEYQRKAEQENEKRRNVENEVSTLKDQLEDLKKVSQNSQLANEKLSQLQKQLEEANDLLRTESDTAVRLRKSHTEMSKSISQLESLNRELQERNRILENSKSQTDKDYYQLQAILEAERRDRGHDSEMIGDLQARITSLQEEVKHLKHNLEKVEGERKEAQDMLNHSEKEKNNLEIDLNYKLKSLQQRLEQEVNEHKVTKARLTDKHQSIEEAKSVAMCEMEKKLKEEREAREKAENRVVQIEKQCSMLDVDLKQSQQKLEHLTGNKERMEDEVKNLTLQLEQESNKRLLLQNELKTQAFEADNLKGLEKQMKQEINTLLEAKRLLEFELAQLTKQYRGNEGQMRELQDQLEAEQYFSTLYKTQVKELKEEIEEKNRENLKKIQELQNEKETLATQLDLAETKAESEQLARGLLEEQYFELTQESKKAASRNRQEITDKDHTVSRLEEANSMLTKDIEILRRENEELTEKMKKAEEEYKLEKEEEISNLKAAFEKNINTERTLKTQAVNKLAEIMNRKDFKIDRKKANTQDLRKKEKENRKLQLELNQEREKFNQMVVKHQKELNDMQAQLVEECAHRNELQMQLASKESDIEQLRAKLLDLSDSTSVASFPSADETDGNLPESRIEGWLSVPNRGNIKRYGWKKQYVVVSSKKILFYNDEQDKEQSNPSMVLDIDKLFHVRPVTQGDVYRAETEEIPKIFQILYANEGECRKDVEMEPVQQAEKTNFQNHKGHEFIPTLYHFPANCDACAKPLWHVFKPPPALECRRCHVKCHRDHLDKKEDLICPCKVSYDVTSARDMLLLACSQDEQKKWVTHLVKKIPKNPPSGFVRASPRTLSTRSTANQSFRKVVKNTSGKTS
Ribosomal protein S6 kinase alpha-1 (Homo sapiens), sequence (Q15418 whole entry): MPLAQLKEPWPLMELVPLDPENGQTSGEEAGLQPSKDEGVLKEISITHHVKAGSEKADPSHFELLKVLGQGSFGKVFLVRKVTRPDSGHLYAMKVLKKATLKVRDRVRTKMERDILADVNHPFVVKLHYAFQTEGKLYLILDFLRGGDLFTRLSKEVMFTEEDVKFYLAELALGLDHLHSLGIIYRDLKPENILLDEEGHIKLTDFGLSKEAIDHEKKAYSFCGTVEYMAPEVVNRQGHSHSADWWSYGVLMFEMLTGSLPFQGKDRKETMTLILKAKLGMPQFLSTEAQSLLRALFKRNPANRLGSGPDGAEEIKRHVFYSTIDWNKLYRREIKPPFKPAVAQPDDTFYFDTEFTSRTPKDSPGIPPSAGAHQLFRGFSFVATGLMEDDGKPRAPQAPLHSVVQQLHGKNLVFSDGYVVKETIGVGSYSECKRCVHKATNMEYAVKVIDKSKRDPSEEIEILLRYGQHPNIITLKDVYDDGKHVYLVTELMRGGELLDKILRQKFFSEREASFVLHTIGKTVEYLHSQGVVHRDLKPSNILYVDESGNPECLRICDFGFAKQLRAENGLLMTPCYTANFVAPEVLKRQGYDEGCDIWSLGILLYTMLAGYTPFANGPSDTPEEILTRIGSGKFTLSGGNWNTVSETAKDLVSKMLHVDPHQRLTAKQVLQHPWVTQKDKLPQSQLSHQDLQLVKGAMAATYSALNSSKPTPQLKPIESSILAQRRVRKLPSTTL

The term inhibition denotes the relative decrease from the control value, in per cent. Regarding `Cc1nnc(-c2ccc(C)c(-c3ccc(C(=O)NCc4ccc(Cl)cc4)cc3)c2)o1`, the inhibition came out at 2.48% in assay [1]; 3.86% in [2]; 5.72% in [3]; 2.78% in [4]; 2.72% in assay [5]; 2% in assay [6]. Further, the inhibition is 2.89% in [7]; 3.07% in [8]; 3.77% in [9]; 1.59% in assay [10]; 2.38% in [11]; 5.07% in [12]. The inhibition in [13] turned out to be 3.26%; in [14], 2.67%; in assay [15], 6.19%; in assay [16], 1.38%; in assay [17], 5.66%; in assay [18] it was 2.95%. Besides, the inhibition stood at 3.4% in assay [19] and 3.74% in [20].
For `O=C(Nc1n[nH]c2cc(-c3ccccc3)ccc12)C1CC1`, the inhibition in assay [1] is 1.05%; in assay [2] it was 2.59%; in assay [3], 0.78%; in assay [4], 0.84%; in assay [5] it was 1.81%; in assay [6] it was 1.2%. In addition, the inhibition in [7] is 0.07%; in [8], 3.06%; in assay [9], 3.36%; in assay [10], 3%; in [11] it was 3.11%; in assay [12], 2.86%. The inhibition in assay [13] amounted to 5.38%; in assay [14] it was 1.79%; in [15], 1.73%; in assay [16], 4.57%; in [17] it was 3.95%; in [18], 3.49%. For the same molecule, the inhibition in assay [19] amounted to 4.22%; in assay [20], 4.21%.
Consider `O=C(Nc1ccc(Oc2ccc3[nH]c(NC(=O)c4ccccc4)nc3c2)cc1)Nc1cc(C(F)(F)F)ccc1F`, for which the inhibition in assay [1] came out at 6.36%; in assay [2], 3.35%; in assay [3], 8.83%; in assay [4], 1.17%; in assay [5] it was 5.03%; in assay [6], 0.81%. The inhibition in assay [7] came to 1.47%; in assay [8], 3.12%; in [9], 20.5%; in assay [10], 1.69%; in assay [11], 2.72%; in [12] it was 1.68%. The inhibition in assay [13] was 3.96%; in assay [14] it was 2.66%; in assay [15], 4.13%; in assay [16], 1.78%; in assay [17], 2.24%; in assay [18], 2.87%. The values for the inhibition in [19] and in [20] were 2.98% and 0.79%, respectively.
Turning to `Fc1ccc(-c2ncn(C3CCNCC3)c2-c2ccnc(Oc3ccc4c(c3)OCO4)n2)cc1`, the inhibition is 5.2% in assay [1]; 4.88% in assay [2]; 8.46% in assay [3]; 1.84% in assay [4]; 3.67% in assay [5]; -0.4% in assay [6]. For the same molecule, the inhibition amounted to 2.18% in [7]; 2.81% in [8]; 4.39% in [9]; 0.63% in assay [10]; 3.03% in assay [11]; 3.72% in assay [12]. The inhibition stood at 3.6% in assay [13]; 2.63% in assay [14]; 3.07% in assay [15]; 6.26% in [16]; 4.11% in [17]; 2.72% in assay [18]. Moreover, the inhibition worked out at 3.99% in [19] and 3.86% in assay [20].
For the molecule `NC(=O)c1cc(-c2ccc(F)cc2)cc(-c2ccncc2)c1N`, the inhibition in [1] came to 1.76%; in assay [2], 2.33%; in assay [3], 6.23%; in assay [4], 1.16%; in assay [5], 2.59%; in assay [6], 0.17%. The inhibition in assay [7] amounted to 1.79%; in [8], 1.82%; in assay [9] it was 2.97%; in assay [10] it was 0.55%; in [11], 0.89%; in assay [12], 3.79%. The inhibition was determined as 4.51% in assay [13]; 1.44% in assay [14]; 2.58% in [15]; 3.22% in assay [16]; 5.96% in assay [17]; 2.78% in [18]. Moreover, the inhibition is 2.57% in assay [19] and 2.54% in assay [20].
Consider `CN(C)CCCNc1nccc(-c2c(-c3ccc(F)cc3)nn3cc(C(F)(F)F)ccc23)n1`, for which the inhibition came to 1.8% in assay [1]; 1.71% in assay [2]; 3.88% in assay [3]; 2.04% in assay [4]; 4.02% in assay [5]; 0.68% in [6]. Moreover, the inhibition in assay [7] amounted to 2.23%; in [8], 1.91%; in assay [9], 3.08%; in assay [10], 0.86%; in assay [11] it was 2.42%; in [12] it was 1.95%. The inhibition came out at 2.09% in assay [13]; 2.67% in [14]; 1.75% in assay [15]; 1.92% in assay [16]; 0.78% in [17]; 1.32% in assay [18]. Besides, the inhibition was 1.37% in assay [19] and 0.22% in assay [20].
